# According to the supplement of paper PMC3334620:
# Whole data set: some 33,000 sequences, median “E-score (-0.5 to 0.5)” near -0.01, cut for the highest 2% near 0.26. Many of the other results were omitted from the sample, so the highest values are more common in it than they were.
# Target: Ste12 (UniProt P13574)
# Assay: PBM E-score (8-mer binding enrichment) (E-score (-0.5 to 0.5)); higher = stronger / more preferred TF binding
# Settings: protein concentration: 200 nM; construct: GST-DNA-binding domain
# Protocol: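 Universal 'all 10-mer' protein binding microarrays (Agilent AMADID 015681) probed with GST-tagged S. cerevisiae TFs (full-length or DBD) made by in vitro transcription/translation (PURExpress), about 100-200 nM. Bound TF was detected with fluorescent anti-GST. Each ungapped 8-mer (which stands for itself and its reverse complement) is scored by the PBM enrichment score (E-score), a modified Wilcoxon-Mann-Whitney statistic from -0.5 to +0.5, computed with the Universal PBM Analysis Suite. Scale: above 0.35 generally sequence-specific binding.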
# UniProt P13574, sequence (P13574 whole entry): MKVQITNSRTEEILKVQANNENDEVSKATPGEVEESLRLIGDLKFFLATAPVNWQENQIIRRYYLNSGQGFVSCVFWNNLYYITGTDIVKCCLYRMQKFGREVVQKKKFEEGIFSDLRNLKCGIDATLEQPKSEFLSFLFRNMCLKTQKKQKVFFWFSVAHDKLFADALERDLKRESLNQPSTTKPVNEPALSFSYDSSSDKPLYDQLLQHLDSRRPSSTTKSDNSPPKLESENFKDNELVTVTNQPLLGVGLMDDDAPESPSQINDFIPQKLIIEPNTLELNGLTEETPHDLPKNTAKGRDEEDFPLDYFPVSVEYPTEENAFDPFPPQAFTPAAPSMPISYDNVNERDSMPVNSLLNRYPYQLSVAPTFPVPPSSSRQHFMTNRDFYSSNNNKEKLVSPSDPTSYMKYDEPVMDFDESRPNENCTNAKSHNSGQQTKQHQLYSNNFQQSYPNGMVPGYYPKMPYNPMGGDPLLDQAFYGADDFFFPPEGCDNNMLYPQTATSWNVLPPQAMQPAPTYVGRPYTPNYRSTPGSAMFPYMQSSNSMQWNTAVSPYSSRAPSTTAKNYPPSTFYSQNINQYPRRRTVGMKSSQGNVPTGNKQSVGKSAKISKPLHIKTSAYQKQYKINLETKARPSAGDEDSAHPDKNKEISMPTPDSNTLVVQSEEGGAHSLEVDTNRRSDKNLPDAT
row,Sequence,PBM E-score
1,CTGTCAAG,-0.2
2,AGATAGAA,-0.0615
3,GGCAGCCC,-0.142
4,AAAGCAAA,0.148
5,ACTTTTAA,0.164
6,GAATATAA,0.161
7,GAAAAAAC,0.174
8,ACTTTTAG,0.101
9,GCCCCTCA,0.0515
10,CCGGTCTA,-0.191
11,TATTTTCA,0.201
12,CAATTGAA,0.187
13,TGATAAAA,0.266
14,GTGATAAA,0.131
15,TACTCCCA,0.056
16,ACCTTTGA,0.0506
17,CATTTTAA,0.27
18,AGTCTGCA,-0.122
19,ATCTGAAC,-0.0162
20,ACAACTGG,-0.0989
21,GCCTATCC,-0.214
22,CCTATTCC,0.0843
23,AGAACAAG,0.0467
24,ACTGCGAT,-0.072
25,CCGACACA,-0.0323

row,Sequence,PBM E-score
1,CATTTCCC,0.295
2,CGTTACAA,0.314
3,TGATGAAA,0.258
4,CCTCTTTC,-0.0876
5,CTTGACCC,-0.129
6,ACCAATTA,0.199
7,AACTTTAA,0.279
8,ACGTTTAA,0.0563
9,TAACCCAA,0.182
10,ATTGAGAG,-0.0617
11,AGCTGGGA,-0.0199
12,ATGAAAAC,0.349
13,CTCCCGTC,0.0578
14,AATGAAAA,0.292
15,GATTCATA,0.00383
16,AACTCCGC,-0.0808
17,ACCAACAG,-0.042
18,AAGGTTCT,0.0379
19,AAGCTGGA,-0.0676
20,ATATAAAC,0.161
21,ATGGGGTA,-0.0735
22,AGCTGGGG,-0.136
23,CCGCCCCA,0.417
24,AAACACAC,0.243
25,CGAAACGA,0.205

row,Sequence,PBM E-score
1,GAACACTA,-0.13
2,GAACTCCC,0.0278
3,AAACATCA,0.328
4,ACTCAAAA,0.165
5,ACATAGGA,-0.0111
6,ATAAAGCC,0.00222
7,GAGGTAAC,0.0397
8,AATATATG,0.143
9,AGAAGAGC,-0.161
10,ATCCGAAA,0.185
11,CCGTTTCC,0.139
12,CCGGTCGC,-0.0319
13,GGAGCTTA,-0.219
14,CCAAACAA,0.125
15,CATGAAGA,-0.0377
16,ACGCTGCC,-0.108
17,ATTGGTAC,0.00439
18,GGAAAAAC,0.322
19,AGTCCATC,-0.306
20,CAATGAAA,0.258
21,GACCTCAC,-0.15
22,CACTGAAA,0.322
23,AAGCAGAA,0.109
24,GGCTGCTA,-0.037
25,AAGAAACT,0.172

row,Sequence,PBM E-score
1,GAGCGTGA,-0.0254
2,ATGACATA,0.222
3,AATTTAAA,0.269
4,CTGAGTCA,0.0791
5,AACGAAAT,0.169
6,ATGAATGC,0.138
7,ACATCTCA,-0.0976
8,CCGGTTTA,-0.00824
9,GAGCCAGA,-0.0414
10,TCAAAAAA,0.32
11,CGCAAGGC,0.049
12,GGGAAAAC,0.116
13,CGTAAACA,0.186
14,CAACACCG,-0.103
15,CTTGAAAA,0.157
16,CTAGGAAA,-0.0731
17,AAGTATGC,-0.197
18,ATATCAAA,0.3
19,GATAAAAC,0.327
20,CTGACCGC,0.123
21,ATCTCAGC,-0.112
22,TACAGACA,0.0984
23,TAGTTTCA,0.36
24,GAGTTTCA,0.407
25,CCCTTCAC,-0.0106

row,Sequence,PBM E-score
1,AAAAACGG,0.174
2,ATGTTTTG,0.335
3,ATCACCGG,-0.0135
4,AACAGCAG,0.0314
5,AACAGAAA,0.311
6,ACGGCAAA,0.277
7,GTTTTTAA,0.261
8,ATAAAACA,0.368
9,AATTTTCA,0.165
10,ATTTTTAC,0.207
11,AAGGTGAG,0.00195
12,AAAAATCT,0.318
13,AACGTTTG,0.0498
14,GCAAGCAC,-0.125
15,ATTATGAA,0.265
16,AGGCGGGA,0.0721
17,TATTAATA,0.336
18,ACCGCCGC,0.0865
19,CCAAAACG,0.254
20,TAATGAAA,0.155
21,AGGAGGGC,-0.081
22,CGTTTGAC,-0.0236
23,GGTTTGAC,-0.0297
24,AATAGTTG,0.255
25,GGAGGGGA,0.366

row,Sequence,PBM E-score
1,ATCTGCCC,-0.153
2,AAAAAGAA,0.289
3,GCGTTTGA,0.0907
4,CAAATATA,0.0746
5,CAAATCGA,0.0344
6,AGGTAGAG,-0.0159
7,AAAAGTGG,0.139
8,ACAAGGAC,-0.129
9,GGTTAGCA,-0.0625
10,TACTATCA,0.13
11,CTCCTCAG,-0.11
12,AAAAAAAT,0.337
13,CGTTAAAG,0.0915
14,GGGTAAAC,0.119
15,ACTGGGCC,-0.244
16,CCCATCAG,-0.193
17,CGCCGGCC,-0.00587
18,AAATTGTC,0.268
19,GTATCAAA,0.293
20,AAAACGTC,0.134
21,CCAATCCC,0.104
22,CAAGTCGC,-0.3
23,TCGTGAAA,0.177
24,TTCCAAAA,0.277
25,ACTAATAG,0.0525

row,Sequence,PBM E-score
1,GGGGTGAA,0.0185
2,AGGTGATA,0.0763
3,ACGTTTTG,0.222
4,ATTTTGTC,0.114
5,GCACAGCA,-0.102
6,TAATATAA,0.287
7,ATCCCCTC,0.303
8,GATGAACC,0.062
9,ACTGGTTG,0.0694
10,AACAATTG,-0.0846
11,CATTTTAC,0.254
12,ATACTAGG,0.119
13,GTGTTCCA,0.141
14,GATGGTAA,0.0297
15,CGCCCACA,0.197
16,AACCTTAT,0.138
17,ACTATAAT,0.274
18,ACCCACCT,0.0687
19,ACTAAAAA,0.203
20,ATAGGATG,0.149
21,AAGTTTTA,0.287
22,AGTTTCCG,0.148
23,AACACTGG,-0.00819
24,AATATAAA,0.306
25,CGCCTAGC,-0.0616

row,Sequence,PBM E-score
1,GTGTAAAA,0.15
2,CAAACGTC,0.0704
3,GCGTTTAA,0.103
4,ACTATAAC,-0.0368
5,AAGTAAAT,0.261
6,TAATAATA,0.181
7,GAATCGAA,0.296
8,ACAGAATG,0.0528
9,AGATGTGA,0.262
10,TCCCCACA,-0.0875
11,ACTAGTCC,-0.104
12,ACACATAA,0.19
13,AGTTGAGC,-0.152
14,AAATTTAA,0.289
15,CAGGTTTA,0.0837
16,CAGAGCAC,0.0445
17,ATGACTAG,-0.183
18,ACCTATGA,-0.21
19,ACACTGTC,-0.0374
20,AAAAAAAA,0.367
21,AAATAGAT,0.275
22,AACAAGTT,0.154
23,TTAAAGAA,0.251
24,CAAGTTCG,-0.0514
25,CATAAAAA,0.175

row,Sequence,PBM E-score
1,GGGGGAAA,0.241
2,AAGGTCCC,-0.279
3,CGACCTGC,-0.0774
4,AGCAAACG,-0.0967
5,GTGTTACA,0.19
6,CATTTAAA,0.277
7,GTCGAAGA,-0.0112
8,CCAATCCA,-0.0476
9,CATATATC,0.0851
10,ACAAGTTC,-0.00961
11,ATTTAAAA,0.314
12,GCGTAGCA,0.0572
13,GCTAACCC,-0.192
14,AGGGTTTA,0.00108
15,ATAAAGTC,0.167
16,ATTTAGGA,-0.039
17,ATAACTCA,0.044
18,ACAAACCT,-0.111
19,AGCGACTA,-0.043
